Rows were chosen to be rich in hits. Some 8.9% of all compounds tested hit in one or more screens of this group.
ALOX12 inhib – blocks human 12-lipoxygenase activity; purified 12-hLO, xylenol orange hydroperoxide absorbance; Potency, µM (titrated, usually from 57.1 µM), without a hit: at the highest dose activity change, negative = inhibition, hits mostly inhibitors; hit rate 0.12% among 150,000; also: potency is read from the fitted curve at half-maximal effect; nearly all actives have a fitted effect of over 55% in size
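Purified human 12hLO (150 nM final) was preincubated with compounds for 15 min at room temperature in 25 mM Hepes pH 7.0, 0.01% Triton X-100, then reacted with 40 uM arachidonic acid for 30 min. Hydroperoxide was detected with ferrous iron/xylenol orange.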
ALDH1A1 block – ALDH1A1 (human) enzyme inhibition | Potency, µM (series often up to 75.3 µM), for the others: at the highest dose activity, negative = inhibition, hits mostly inhibitors | Purified ALDH1A1, NADH fluorescence, propionaldehyde substrate | hit rate 7.3% among 220,000 | P00352; active = well fitted inhibition curve with a large enough effect, not every such curve was filed as active; inconclusive = small, poorly fitted or top-dose-only effect, or another doubt; inactive = no such curve, though single readings can be large or run the other way;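 also: potency is read from the fitted curve at half-maximal effect; plate controls were no enzyme wells and a reference inhibitor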
IMPase cell inh – membrane-permeable compound that blocks inositol monophosphatase | inhibition (IP1 accumulation), % at 46.1 µM | CHO-M1 cells, IP1 accumulation, HTRF TR-FRET ratio | P97697 | 120,000 tested, under 10 active; active = well fitted curve in the direction sought with a large enough effect in the signal ratio, not every such curve was filed as active; inconclusive = small, poorly fitted or top-dose-only effect, or a change in a side signal; inactive = no such curve, though single readings can be large or run the other way; the % refers to the signal ratio;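 also: cells stimulated with carbachol in lithium chloride buffer; plate controls were DMSO basal wells for no effect and reference inhibitor wells for full effect; higher means more IMPase inhibition seen as more IP1 and lower FRET ratio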
Target sequence (P97697 whole entry, looked up): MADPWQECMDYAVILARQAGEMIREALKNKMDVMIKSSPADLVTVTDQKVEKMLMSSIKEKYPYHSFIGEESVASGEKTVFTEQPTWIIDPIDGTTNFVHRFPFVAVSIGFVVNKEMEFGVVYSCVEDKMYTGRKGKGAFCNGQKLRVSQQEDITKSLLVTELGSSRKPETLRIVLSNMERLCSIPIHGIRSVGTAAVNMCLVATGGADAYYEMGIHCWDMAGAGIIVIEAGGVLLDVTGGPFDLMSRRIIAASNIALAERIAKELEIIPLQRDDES
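Carbachol-driven Gq signalling in CHO-M1 cells (2000/well) generates IP1. Compounds that block IMPase raise IP1 and so reduce the FRET signal from Eu-anti-IP1 and d2-IP1 after a 10 min room-temperature lysis.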
NPSR antagonist – blocks cAMP signaling of the human neuropeptide S receptor. CHO-NPSR cells, cAMP TR-FRET, antagonist mode. Potency, µM (highest dose often 38.3 µM), without a hit: at the highest dose activity change, negative = inhibition, most hits filed as inhibitors. hit rate 1% among 220,000. AID 1461; also: potency is read from the fitted curve at half-maximal effect; nearly all actives have a fitted effect of over 50% in size
HPGD block – blocks human HPGD enzyme activity; P15428; purified HPGD, NADH fluorescence kinetic, PGE2 substrate; Potency, µM, for the others: at the top dose activity change, negative = inhibition, hits mostly inhibitors; hit rate 4.3% among 150,000; active = well fitted inhibition curve with a large enough effect, not every such curve was filed as active; inconclusive = small, poorly fitted or top-dose-only effect, or another doubt; inactive = no such curve, though single readings can be large or run the other way; also: potency is read from the fitted curve at half-maximal effect
Target sequence (P15428 whole entry, looked up): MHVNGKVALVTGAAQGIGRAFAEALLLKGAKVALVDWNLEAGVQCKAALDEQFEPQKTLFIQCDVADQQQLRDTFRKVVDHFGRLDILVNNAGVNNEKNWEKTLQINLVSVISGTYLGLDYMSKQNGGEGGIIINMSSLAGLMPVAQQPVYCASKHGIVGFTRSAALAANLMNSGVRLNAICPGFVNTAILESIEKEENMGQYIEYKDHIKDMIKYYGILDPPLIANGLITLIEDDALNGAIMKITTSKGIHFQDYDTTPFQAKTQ
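20 nM HPGD preincubated 15 min at room temperature with compound in 50 mM Tris-HCl pH 8, 0.01% Tween 20. Started with 1 mM NAD+ and 30 uM prostaglandin E2; NADH fluorescence (360/450 nm) read 5 times over 30-s intervals, last minus first.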
IMPase Li inh – cell-permeable IMPase inhibitors with lithium potentiation. CHO-M1 cells, IP1 TR-FRET (IP-One), carbachol + lithium. Potency, µM (top dose mostly 59.4 µM), inactives show at the top dose activity, negative = IMPase inhibition, actives largely listed as inhibitors. hit rate 0.35% among 210,000;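 also: IP1 builds up when IMPase is blocked and the TR-FRET signal falls; potency is read from the fitted curve at half-maximal effect; plate controls were basal vehicle for no effect and high inhibitor control for full effect; nearly all actives have a fitted effect of over 50% in size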
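Steps: plate 2000 CHO-M1 cells per well and culture 16–30 h; add compound and lithium; incubate 30 min, 37C; add d2-IP1 tracer and Eu cryptate anti-IP1 antibody in lysis buffer; read after 10 min at room temperature.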
The depositor's hits bear a star; ? = inconclusive; nt = no result shown; [ ] = another dose, or the depositor's remark. Unless noted, calls follow the shape of the dose curve; as a rule, active = well fitted curve in the direction sought with a large enough effect; inconclusive = small, poorly fitted or top-dose-only effect, or another doubt; inactive = no such curve, though single readings can be large; an effect the other way counts as inactive or inconclusive. Unless noted, % is scaled to controls: 0 for no effect and ±100 for the full control effect.

SMILES	ALOX12 inhib	ALDH1A1 block	IMPase cell inh	NPSR antagonist	HPGD block	IMPase Li inh
Nc1nn(-c2cccc(F)n2)cc1-c1ccccc1	nt	-3%	nt	-5%	nt	11%
CCCCCCOC(=O)C(C#N)c1nc2ccccc2nc1N1CCCCC1 (configuration not stated)	-1%	-2%	8	10µM*	-21%	44%[38.3 µM]
NC(N)=N[C@@H]1C(O)[C@H](N=C(N)N)[C@@H](O)C(O)[C@H]1O (some centres not stated)	4%[11.4 µM]	8%[13.5 µM]	nt	nt	-10%	-2%
CC(C)CCNC(=S)Nc1ccccn1	?	6.3µM*	nt	-16%	-7%	9%
CC(C)CCNC(=O)NC(=O)COC(=O)CCN=C1NS(=O)(=O)c2ccccc21	nt	12%	nt	6%	nt	-4%
COc1ccc2c(=O)c3c(=O)n(Cc4ccco4)c(C(C)C)nc3oc2c1	-1%	9.5µM*	-4	-11%[46.1 µM]	-28%	-4%
COc1ccc(OCCC(=O)OCC(=O)NCc2ccco2)cc1	-6%	?	4	-14%[46.1 µM]	-16%	7%[38.3 µM]
COc1ncnc2c1oc1nc(CC(C)C)c3c(c12)CCCC3	-1%	14µM*	0	-22%[46.1 µM]	-7%	-16%[38.3 µM]
Nc1ccc(C(=O)c2cccs2)cn1	nt	1%	nt	-4%	nt	nt
CCCOC(=O)/C(=C\c1ccc([N+](=O)[O-])o1)NC(=O)c1ccccc1	-4%	-3%	14	6%[46.1 µM]	-14%	4%
Cc1ccc(N(CCCCN2C(=O)c3ccccc3C2=O)C(=O)c2ccc(Cl)s2)cc1	-2%	4%	-8	-26%	-8%	5%
CN(Cc1ccccc1)C(=O)c1[nH]cnc1C(=O)N[C@@H](Cc1ccccc1)C(=O)OCc1ccccc1	nt	?	nt	44%	nt	8%
O=C1CC(c2ccccc2)CC2=C1C(c1ccccn1)Nc1ccccc1N2 (configuration not stated)	-4%	-2%	10	-17%[46.1 µM]	-5%	18%[38.3 µM]
COc1ccc(-n2c(CN3CCC(C(N)=O)CC3)nc3ccc([N+](=O)[O-])cc3c2=O)c(OC)c1	nt	9.5µM*	nt	-21%	nt	21%
CCOC(=O)c1ccc(-n2c(CN3CCC(C(N)=O)CC3)nc3ccc([N+](=O)[O-])cc3c2=O)cc1	nt	8.9µM*	nt	-7%	nt	19%
CC(=O)OCC(=O)Nc1ccc([N+](=O)[O-])cc1Cl	nt	8%	nt	7%	nt	17%
COc1ccc(OC)c(-c2c3c([nH]c(=S)c2C#N)CCCC3)c1	nt	-9%	nt	-19%	nt	-8%
S=C(Nc1ccccc1)N1CCN(C(=S)c2ccccc2)CC1	nt	13µM*	nt	-8%	nt	11%
CCN(CC)c1ccc(C=Nc2ccc(C#N)cc2)c(O)c1	-27%	35µM*	3	-30%[46.1 µM]	28µM*	-21%[38.3 µM]
COc1cccc(-n2c(SCC(=O)NCCC3=CCCCC3)nc3n[nH]c(C)c3c2=N)c1	-3%	20µM*	-1	-24%[46.1 µM]	-17%	10%[38.3 µM]
Cn1c(N=Nc2ccc(N3CCOCC3)cc2)[n+](C)c2ccccc21	nt	-12%	nt	7.9µM*	nt	125%
Cn1c(=O)[nH]c(=O)c2c1nc(CN1CCN(c3ccc(F)cc3)CC1)n2CCCc1ccccc1	8%	3%	-5	?	-8%	-12%[38.3 µM]
O=C(CN1CCc2ccccc2C1)c1cccs1	-21%	7.9µM*	-1	-25%[46.1 µM]	-22%	-19%[38.3 µM]
COc1ccc(-c2ccc(=O)n(CC(=O)Nc3ccc(C(=O)NC4CC4)cc3)n2)cc1OC	0%	6%	10	-9%[46.1 µM]	16µM*	-5%[38.3 µM]
CC(C)NC(=O)CSCc1c(F)cccc1Cl	-2%	?	-7	12%[46.1 µM]	16µM*	8%
Cc1cc(C)nc(NS(=O)(=O)c2ccc(NC(=O)c3ccccc3O)cc2)n1	nt	nt	-14	nt	nt	nt

Screens (PubChem BioAssay)
